Source: PubChem (several laboratories)
tim23-1 inh – growth inhibitors of tim23-1 mutant yeast. S. cerevisiae tim23-1 growth, BacTiter-Glo luminescence, 24 h. inhibition, % at 20 µM. hit rate 1.3% among 330,000;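 active = growth inhibition of the mutant yeast at or above 50%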;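 note: temperature-sensitive mutant grown at 25 °C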
PfHsp90 set2 – growth inhibition of yeast expressing Plasmodium Hsp90; AID 504621; S. cerevisiae expressing PfHsp90, BacTiter-Glo ATP, 48 h; yeast lacking PDR1 and PDR3 efflux regulators; inhibition, % at 9.4 µM; hit rate 0.32% among 310,000;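 active = every replicate shows inhibition above about 80%, whatever the replicate mean, limit read from the data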
V-ATPase pH – alters yeast V-ATPase proton transport | hit rate 0.37% among 350,000 | response, % at 10 µM | AID 504577 | S. cerevisiae, pHLuorin cytosolic pH fluorescence; in the data active = response mostly above about 7.3%, no sharp cut-off; inactive = mostly below about 5.4%; note: actives read high
tim10-1 inh – inhibits growth of tim10-1 mutant yeast. S. cerevisiae tim10-1 ts strain growth, BacTiter-Glo, 24 h. inhibition, % at 20 µM. hit rate 2.2% among 330,000. AID 463190;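 active = inhibition of at least 40%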;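 note: mutant grown at 25 °C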
TIM10 inh – TIM10 yeast growth inhibition | S. cerevisiae TIM10 strain growth, BacTiter-Glo luminescence, 24 h | inhibition, % at 10 µM | hit rate 1.4% among 330,000;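 active = inhibition of 40% or more at the single tested concentration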;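 note: wild-type TIM10 isogenic control strain grown at permissive 25 °C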
tim10-1 confirm – tim10-1 yeast growth inhibition, confirmed. shares compounds with tim10-1 inh. S. cerevisiae tim10-1 ts strain growth, BacTiter-Glo, 24 h. inhibition, % at 20 µM. hit rate 56% among 7,400. AID 463213;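 active = inhibition of yeast growth at or above a set limit in either of two repeat tests at 20 µM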;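 note: tim10-1 mutant grown at permissive 25 °C to find synthetic lethal compounds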
Each line names hits and unclear results; the compound was inactive in the other large screens (follow-up assays come after a bar, where shown). This is a sample that favours compounds with a hit; in the whole collection about 3.7% have one here.

CCN(CC)c1ccc(Nc2nc(-c3cccnc3)cs2)cc1	tim10-1 inh 49 | tim10-1 confirm 33
COc1cc(/C=C/c2nnc3c4ccccc4ncn23)cc(OC)c1OC	tim10-1 inh 44 | tim10-1 confirm inactive
Cc1ccc(S(=O)(=O)N2CCC3(CC2)OCCN3S(=O)(=O)c2cccs2)cc1	none
CCOC(=O)C1CCN(C2CC(=O)N(c3cccc(Cl)c3)C2=O)CC1 (stereo unspecified)	tim10-1 inh 42 | tim10-1 confirm 37
COc1cc(C)c(Br)cc1S(=O)(=O)NCc1ccncc1	none
Cc1cccc(C)c1NC(=O)c1cc(-c2ccccn2)nc2ccccc12	tim10-1 inh 41 | tim10-1 confirm inactive
Cc1cccc(C(=O)OCC(=O)N(CC(C)C)c2c(N)n(Cc3ccccc3)c(=O)[nH]c2=O)c1C	none (no result: PfHsp90 set2)
CN(C)c1ccc(/C=C/c2ccc3ccccc3n2)cc1	none (no result: tim23-1 inh, tim10-1 inh, TIM10 inh)
COc1cnc(-c2ccccn2)nc1Oc1cccc(C(F)(F)F)c1	tim10-1 inh 44 | tim10-1 confirm inactive
N#CCc1ccc(Oc2ncc(C(F)(F)F)cc2Cl)cc1	tim10-1 inh 48 | tim10-1 confirm inactive
O=C(CCCc1ccncc1)c1ccccc1	none (no result: tim23-1 inh, tim10-1 inh, TIM10 inh)
O=C(NCCN1CCOCC1)C1CC(=O)N(c2ccc(F)cc2)C1 (stereo unspecified)	none
CCCCCCC(C)NC(=S)Nc1cc(S(=O)(=O)N(C)C)ccc1C (stereo unspecified)	tim10-1 inh 41 (no result: PfHsp90 set2) | tim10-1 confirm inactive
Cc1sc2ncnc(SCc3ccc(C(=O)O)cc3)c2c1C	none
COc1ccc(OC)c(C(c2nnnn2CCc2ccccc2)N2CCN(c3ccccc3)CC2)c1 (stereo unspecified)	none
O=C(CSc1nnc(CCc2ccccc2)n1-c1ccc(Cl)cc1)NCc1ccccc1	tim10-1 inh 43 | tim10-1 confirm inactive
COCCNC(=O)c1c(N)n(CCC2=CCCCC2)c2nc3ccccc3nc12	tim10-1 inh 43 | tim10-1 confirm inactive
CCOC(=O)c1sc(Nc2cccc(Cl)c2)nc1C	none
O=C1c2ccccc2NC(c2c(Cl)cccc2Cl)N1Cc1ccccc1 (stereo unspecified)	tim10-1 inh 40 | tim10-1 confirm inactive
O=C(NCCCSc1ccccc1)c1cc(Cl)ccc1O	tim10-1 inh 47 | tim10-1 confirm inactive
CCOC(=O)c1sc(Nc2cccc(C)c2C)nc1C	tim10-1 inh 43.4 (no result: PfHsp90 set2, V-ATPase pH) | tim10-1 confirm 32.3
COc1ccccc1CNC(=O)CN1C(=O)NC2(CCOc3ccccc32)C1=O (stereo unspecified)	none
Cc1ccnc(NS(=O)(=O)c2ccc(NS(=O)(=O)c3cc(Cl)ccc3Cl)cc2)n1	none
CC1C(=O)N(Cc2cn(CCC3OCCCO3)nn2)CCS(=O)(=O)N1Cc1ccc(-c2ccc(Cl)nc2)cc1 (stereo unspecified)	none (no result: tim23-1 inh, PfHsp90 set2, tim10-1 inh, TIM10 inh)
COc1ccc(S(=O)(=O)NCC2CCCN(Cc3ccc(OC)cc3F)C2)cc1 (stereo unspecified)	none
CCN1C(=O)c2cccc3c(S(=O)(=O)N(C(=O)c4cccnc4)c4ccc(OC)cc4)ccc1c23	none
NS(=O)(=O)c1cccc(NC(=O)COC(=O)CCC2CCCC2)c1	none (no result: PfHsp90 set2)
CCCCC1(C)NC(=S)N2N1C(=S)NC2(C)CCCC (stereo unspecified)	none
C[n+]1cccc2cccc([O-])c21	none (no result: tim23-1 inh, tim10-1 inh, TIM10 inh)
CC(=O)Nc1cc(C(F)(F)F)ccc1OCCOc1ccccc1	tim10-1 inh 47 | tim10-1 confirm inactive
CC(=O)c1ccc(S(=O)(=O)N2CCN(CC(=O)NC(=O)NC3CCCCC3)CC2)cc1	none (no result: tim23-1 inh, tim10-1 inh, TIM10 inh)
Cc1cc(C)c(Cn2cnc3ccccc32)c(C)c1	tim10-1 inh 43 | tim10-1 confirm inactive
COc1cc(Cl)c(C)cc1NC(=O)CSc1ccc(NC(C)=O)cc1	tim10-1 inh 42 | tim10-1 confirm inactive
CCOc1cc(/C=C2\C(=O)N(c3nc(-c4ccc(Br)cc4)cs3)N=C2c2ccccc2)ccc1O	tim10-1 inh 47 | tim10-1 confirm inactive
O=C(c1ccccc1)N1CCN(c2cc(Cl)nc3cc(-c4cccc(Cl)c4)nn23)CC1	none (no result: tim23-1 inh, PfHsp90 set2, tim10-1 inh, TIM10 inh)
Cc1ccc(C(=O)CSC2=C(C#N)C(c3ccco3)C3=C(CCCC3=O)N2)cc1 (stereo unspecified)	none
Cc1cc(C(C)(C)C)c(O)c(C(C)(C)C)c1	none
CCOC(=O)C1=C(N)Oc2ccc3ccccc3c2C1c1ccc(O)c(OC)c1 (stereo unspecified)	tim10-1 inh 40.1 | tim10-1 confirm inactive
c1ccc(Cn2cnc3ccccc32)cc1	none (no result: V-ATPase pH)
O=C(NC(=S)N1CCN(c2c(Cl)cccc2[N+](=O)[O-])CC1)c1cccs1	none
COc1ccc(-n2c(CCc3ccccc3)nnc2SCC(=O)NCc2ccccc2)cc1	none
O=[N+]([O-])c1ccc(O)c(NC(=S)Nc2ccccc2)c1	tim10-1 inh 48 | tim10-1 confirm inactive
CN(C(=O)c1cccc(NC(=O)Cc2ccc(NC(=O)C3CCCN(C(=O)C4CC4)C3)cc2)c1)C1CCC1 (stereo unspecified)	none (no result: tim23-1 inh, tim10-1 inh, TIM10 inh)
Cc1ccccc1-c1nc2ccccc2c(=O)n1/N=C/c1ccccc1[N+](=O)[O-]	tim10-1 inh 44.1 (no result: PfHsp90 set2) | tim10-1 confirm inactive
Cn1c2c(sc1=O)CCC2	none (no result: tim23-1 inh, tim10-1 inh, TIM10 inh)
Cc1cc(-c2[nH]nc3c2C(c2ccsc2)C(C#N)=C(N)O3)c(C)s1 (stereo unspecified)	tim10-1 inh 47 | tim10-1 confirm 44
Cc1ccc2sc(N(CCCN(C)C)C(=O)c3ccc(S(=O)(=O)N(C)Cc4ccccc4)cc3)nc2c1C	tim10-1 inh 54 | tim10-1 confirm inactive
CCc1cccc2sc(N(CCCN3CCOCC3)C(=O)CS(=O)(=O)c3ccccc3)nc12	none
O=C(CCS(=O)(=O)c1ccccc1)Nc1nc(-c2ccc(F)cc2)cs1	none
COc1ccc2cc(C#CC3=CC(=O)C[C@H](c4ccc(F)cc4)C3)ccc2c1	none (no result: tim23-1 inh, PfHsp90 set2, tim10-1 inh, TIM10 inh)
c1ccc(COc2ncnc3c2ncn3CCCNCC(c2ccccc2)c2ccccc2)cc1	none (no result: tim23-1 inh, PfHsp90 set2, tim10-1 inh, TIM10 inh)
COc1ccc(S(=O)(=O)N2CCOC23CCN(S(=O)(=O)c2ccc(F)cc2)CC3)cc1	tim10-1 inh 47 | tim10-1 confirm inactive
O=C(NCCN1C(=O)S/C(=C\c2ccc(F)cc2)C1=O)c1cccc(S(=O)(=O)N2CCOCC2)c1	none
O=C(NC1CCCc2ccccc21)C1CCN(S(=O)(=O)c2ccccc2)CC1 (stereo unspecified)	tim10-1 inh 40 | tim10-1 confirm inactive
Cc1c(C(=O)Nc2c3c(nn2C(C)(C)C)CS(=O)(=O)C3)cccc1[N+](=O)[O-]	none
CCOC(=O)c1ccc(NC(=S)N2CCSC2c2ccc(Br)cc2)cc1 (stereo unspecified)	tim10-1 inh 40.1 | tim10-1 confirm inactive
COc1cc(C)c(Br)cc1S(=O)(=O)NCc1cccs1	tim10-1 inh 40 | tim10-1 confirm 32
O=C(Nc1cc(Sc2ccccn2)cc([N+](=O)[O-])c1)c1cccc(F)c1	tim10-1 inh 44 | tim10-1 confirm 53
Cc1ccccc1NC(=O)c1cc(-c2ccco2)nc2ccccc12	none (no result: tim23-1 inh, PfHsp90 set2, tim10-1 inh, TIM10 inh)
Cc1ccc(C(=O)N[C@H](C(=O)NC2CCCCCCC2)C(C)C)cc1	none
